Several values for one entry are separate records, joined by “and”; a condition that tells them apart may be missing. Equal entries are not always repeated. Results filed as inconclusive are left out. A structure can be active in one record and inactive in another. Activity calls are given as the source filed them. Unless noted, the call rests on the fitted dose curve; in most records, active means well fitted curve in the direction sought with a large enough effect in the repeat runs; inconclusive means weak or mixed curves; inactive means no such curve, though single readings can be large; an effect the other way counts as inactive or inconclusive.

Experiment [1] in a line: qHTS assay to identify small molecule agonists of the constitutive androstane receptor (CAR) signaling pathway - cell viability counter screen (AID 1224836). Further: nearly all actives have a fitted effect of over 45% in size. The essentials:
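23 h treatment, 37 C, 5% CO2. Cell line: HepG2 stably expressing hCAR with a CYP2B6-2.2kb construct. Co-treatment: PK11195, 0.75 uM final. Read-out: CellTiter-Fluor fluorescence intensity.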
Background: Quantitative high-throughput screening tests each substance at several concentrations.

Experiment [2] has as its target Nuclear receptor subfamily 1 group I member 3 (Homo sapiens) (UniProt Q14994). Nature of the experiment: qHTS assay to identify small molecule antagonists of the constitutive androstane receptor (CAR) signaling pathway (AID 1224838).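 Further: HepG2 cells stably expressing hCAR with CYP2B6 luciferase reporter stimulated by CITCO; nearly all actives have a fitted effect of over 40% in size.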 The essentials: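 Quantitative HTS in double-stable HepG2-CYP2B6-hCAR cells. After 4 h plating, cells get compound (15 concentrations) and CITCO at 50 nM final, incubate 24 h at 37 C, then ONE-Glo luminescence is read.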

Experiment [3] can be described thus: qHTS assay to identify small molecule antagonists of the estrogen related receptor signaling pathway with the pleiotropic PPARgamma coactivator (PGC) from Tox21 10K library - cell viability counter screen (AID 1224840; active means well fitted cell-killing curve with a large enough effect in the repeat runs, not every such curve was filed as active; further: nearly all actives have a fitted effect of over 40% in size; further: potency means the concentration at half of the fitted maximal effect). The essentials:
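Compounds in DMSO, alongside positive and negative controls, were pinned onto PGC/ERR cells (2,000 per well). Exposure lasted 17.5 hours at 37 C, followed by a 30-minute CellTiter-Fluor incubation and fluorescence reading.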

The nature of experiment [4]: qHTS assay to identify small molecule antagonists of the estrogen related receptor signaling pathway with the pleiotropic PPARgamma coactivator (PGC) from Tox21 10K library (AID 1224841; call rule not given here; further: actives are mostly falling curves and most rising ones were filed inactive; nearly all actives have a fitted effect of over 50% in size). The essentials:
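Compound exposure ran 18 hours at 37 C in PGC/ERR cells (2,000/well) that had first rested 6 hours in a 37 C/5% CO2 incubator. Luciferase activity was then detected with One-Glo after a 30-minute room-temperature step.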

A short description of experiment [5]: qHTS assay to identify small molecule agonists of the estrogen related receptor signaling pathway with the pleiotropic PPARgamma coactivator (PGC) from Tox21 10K library (AID 1224842). Further: nearly all actives have a fitted effect of over 15% in size. A digest of the protocol:
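Luminescence from One-Glo (30 min, room temperature) measured after PGC/ERR cells had 18 h at 37 C with pinned compound (23 nL in DMSO). Cells had been seeded at 2,000 per well and pre-incubated 6 h.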

Experiment [6] concerns the target Thyrotropin receptor (Homo sapiens) (UniProt P16473). The experiment in a line: qHTS assay to identify small molecule agonists of the thyroid stimulating hormone receptor (TSHR) signaling pathway (AID 1224843; calls by dose curve; further: nearly all actives have a fitted effect of over 45% in size). A digest of the protocol: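 Screening of the Tox21 10K collection used HEK293 cells engineered with TSHR at 800 cells per well. After a 30-min room-temperature compound exposure, HTRF cAMP reagents were added and fluorescence recorded 1 h later.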

Experiment [7] in a line: qHTS assay to identify small molecule agonists of H2AX (AID 1224845; active means well fitted activation curve with a large enough effect in the signal ratio in the repeat runs, not every such curve was filed as active; the % refers to the signal ratio). The essentials:
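Phospho-H2AX Ser139 measured by HTRF (ex 320 nm; em 665 and 620 nm) after 24 hr antibody incubation. Compounds, 15 concentrations, 0.76% DMSO, were applied to CHO-K1 cells for 3hr at 37C before lysis.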

Experiment [8] is described as follows: qHTS assay to identify small molecule agonists of H2AX - cell viability counter screen (AID 1224847; calls by dose curve; further: top concentration of the series differs between compounds; nearly all actives have a fitted effect of over 30% in size). The essentials:
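Compounds tested at 15 concentrations were incubated 3 hr at 37C with wild-type CHO-K1 cells; cellular ATP-based luminescence (CellTiter-Glo) indicated viability.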

Experiment [9] can be described thus: qHTS assay to identify small molecule antagonists of the estrogen related receptor (ERR) signaling pathway from Tox21 library (AID 1224848). Further: nearly all actives have a fitted effect of over 50% in size. The essentials:
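Antagonist-mode screen of the Tox21 10K library in an NTP-provided ERR reporter cell line; 18 h compound exposure at 37 C, luminescence measured with ONE-Glo.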

Experiment [10] can be described thus: qHTS assay to identify small molecule agonists of the estrogen related receptor (ERR) signaling pathway from Tox21 library (AID 1224849; calls by dose curve; further: nearly all actives have a fitted effect of over 15% in size). Conditions: ERR reporter cell line, ONE-Glo luciferase, 18 h. The essentials:
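We plated ERR reporter cells, waited 6 h, added compounds in DMSO by pin tool and incubated them 18 h at 37 C. ONE-Glo was then added and luminescence read after 30 min.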

The nature of experiment [11]: qHTS RealTime-Glo MT Cell Viability Assay in HepG2 cells - 24 hour (AID 1224867). Further: nearly all actives have a fitted effect of over 50% in size. Further: potency means the concentration at half of the fitted maximal effect. The essentials: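 HepG2 suspension premixed with RealTime-Glo reagents is plated at 600 cells per well and left 5 h at 37 C/5% CO2. Compounds in DMSO then go in, and bioluminescence reflecting viable cell number is recorded over 40 h.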
Experiment [12] is described as follows: qHTS RealTime-Glo MT Cell Viability Assay in HEK293 cells - 32 hour (AID 1224868). Further: nearly all actives have a fitted effect of over 50% in size. Further: potency means the concentration at half of the fitted maximal effect. On activity change, negative = cytotoxic: top concentration of the series differs between compounds. The essentials: (§1)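 Reads taken at 0, 8, 16, 24, 32 and 40 h from the same wells. HEK293 cells (600/well) carried RealTime-Glo reagents from seeding, with compound added after a 5 h settle at 37 C.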
A short description of experiment [13]: A CellTox Green Cytotoxicity Assay to monitor cytotoxicity in HEK293 cells - 0 hour (AID 1224869). Further: nearly all actives have a fitted effect of over 50% in size. The essentials: (§2)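 Each value comes from one timepoint of a single continuous run in which HEK293 cells with CellTox Green were exposed to compound for up to 40 h at 37 C, dye fluorescence rising with cell death.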
Experiment [14] in a line: qHTS RealTime-Glo MT Cell Viability Assay in HepG2 cells - 40 hour (AID 1224870). Further: nearly all actives have a fitted effect of over 50% in size. Further: potency means the concentration at half of the fitted maximal effect. A digest of the protocol:
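Real-time viability: cells seeded at 600 per well together with NanoLuc and cell-permeant prosubstrate, compounds added after 5 h incubation. Luminescence tracked at 0, 8, 16, 24, 32 and 40 h of exposure.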

The nature of experiment [15]: A CellTox Green Cytotoxicity Assay to monitor cytotoxicity in HEK293 cells - 40 hour (AID 1224871). Further: nearly all actives have a fitted effect of over 45% in size. Further: potency means the concentration at half of the fitted maximal effect. The essentials: as §2
Experiment [16] in a line: qHTS RealTime-Glo MT Cell Viability Assay in HEK293 cells - 16 hour (AID 1224872). Further: nearly all actives have a fitted effect of over 50% in size. Further: potency means the concentration at half of the fitted maximal effect. On activity change, negative = cytotoxicity: top concentration of the series differs between compounds. A digest of the protocol:
as §1

Experiment [17] deals with Nuclear receptor subfamily 1 group I member 3 (Homo sapiens) (UniProt Q14994). Nature of the experiment: qHTS assay to identify small molecule agonists of the constitutive androstane receptor (CAR) signaling pathway (AID 1224839).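 Further: HepG2 cells stably carrying human CAR and a CYP2B6 luciferase reporter; nearly all actives have a fitted effect of over 15% in size.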 The essentials:
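Compounds tested at 15 concentrations on HepG2 cells stably harbouring hCAR and CYP2B6-2.2kb reporter constructs, co-treated with PK11195 (0.75 uM final), 24 h at 37 C; luminescent reporter signal quantified.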

Experiment [18] is described as follows: qHTS assay to identify small molecule agonists of the hypoxia (HIF-1) signaling pathway - cell viability counter screen (AID 1224844; calls by dose curve; further: nearly all actives have a fitted effect of over 50% in size; further: potency means the concentration at half of the fitted maximal effect). The essentials: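 Luminescent ATP content (CellTiter-Glo, 30 min, room temperature) served as the viability measure in HRE-bla ME-180 cells exposed to compounds for 17 hrs in low-serum medium (0.5% dialyzed FBS).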
Experiment [19] in a line: qHTS assay to identify small molecule agonists of the hypoxia (HIF-1) signaling pathway (AID 1224846; active means well fitted activation curve with a large enough effect in the signal ratio in the repeat runs, not every such curve was filed as active; the % refers to the signal ratio). The essentials:
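Measured by blue/green FRET after loading CCF4-AM: beta-lactamase expressed from a hypoxia response element in ME-180 cells. Test agents were delivered in DMSO and left 17 hrs; cells had been plated 5 hrs earlier in low-serum (0.5% dialyzed FBS) medium.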
On the % scale 0 is the no-effect control and ±100 the full control effect.

Chain of Thyrotropin receptor (Homo sapiens) (P16473 whole entry, looked up): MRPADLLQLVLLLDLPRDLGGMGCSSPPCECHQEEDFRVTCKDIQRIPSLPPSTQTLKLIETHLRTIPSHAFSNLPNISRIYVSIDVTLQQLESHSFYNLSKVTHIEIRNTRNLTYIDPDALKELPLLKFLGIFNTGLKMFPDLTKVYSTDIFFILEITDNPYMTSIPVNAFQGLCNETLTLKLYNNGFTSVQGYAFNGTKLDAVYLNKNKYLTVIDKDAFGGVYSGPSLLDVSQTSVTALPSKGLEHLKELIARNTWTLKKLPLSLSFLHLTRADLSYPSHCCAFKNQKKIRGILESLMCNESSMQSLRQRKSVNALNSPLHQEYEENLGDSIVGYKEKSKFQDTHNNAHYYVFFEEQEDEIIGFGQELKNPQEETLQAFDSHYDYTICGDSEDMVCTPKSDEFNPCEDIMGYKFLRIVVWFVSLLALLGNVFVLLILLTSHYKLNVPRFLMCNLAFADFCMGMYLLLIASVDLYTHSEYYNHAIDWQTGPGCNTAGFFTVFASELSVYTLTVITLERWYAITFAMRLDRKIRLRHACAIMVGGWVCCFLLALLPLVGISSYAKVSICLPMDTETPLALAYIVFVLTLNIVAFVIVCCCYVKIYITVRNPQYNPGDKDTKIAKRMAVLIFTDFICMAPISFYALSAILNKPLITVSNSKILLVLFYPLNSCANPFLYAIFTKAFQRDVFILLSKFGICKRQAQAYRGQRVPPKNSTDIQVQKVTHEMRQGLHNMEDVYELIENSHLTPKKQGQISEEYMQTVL
Chain of Nuclear receptor subfamily 1 group I member 3 (Homo sapiens) (Q14994 whole entry, looked up): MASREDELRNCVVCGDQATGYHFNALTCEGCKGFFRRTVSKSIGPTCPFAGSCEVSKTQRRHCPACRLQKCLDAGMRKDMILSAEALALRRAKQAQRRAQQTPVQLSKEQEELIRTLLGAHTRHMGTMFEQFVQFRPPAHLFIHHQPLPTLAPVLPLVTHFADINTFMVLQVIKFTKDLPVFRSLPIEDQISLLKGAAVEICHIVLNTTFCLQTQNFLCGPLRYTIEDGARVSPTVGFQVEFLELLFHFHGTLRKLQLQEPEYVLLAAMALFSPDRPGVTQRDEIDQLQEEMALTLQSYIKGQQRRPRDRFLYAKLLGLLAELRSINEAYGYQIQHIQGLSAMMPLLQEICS

Consider `NC(Cc1ccc(Cl)cc1)C(=O)O` (centres undefined), for which the viability change, negative = cytotoxic is 1.54% [at 0.349 µM] (inactive) in [1] and -10% [at 0.349 µM] (inactive) in experiment [3]. Also, the activity, negative = inhibition in [2] was -14.1% [at 0.349 µM] (inactive); in experiment [4] it was 0.39% [at 0.349 µM] (inactive); in [9], -15% [at 0.349 µM] (inactive). Moreover, the activation is 0.108% [at 0.349 µM] (inactive) in [5] and -0.308% [at 0.349 µM] (inactive) in experiment [6]. For the same compound, the activation (H2AX phosphorylation) in experiment [7] is -0.212% [at 0.582 µM] (inactive). The activity change, negative = cytotoxicity in experiment [8] was -0.321% [at 0.582 µM] (inactive); in experiment [11], 0.0518% [at 0.29 µM] (inactive); in experiment [16] it was 9.16% [at 0.29 µM] (inactive). Besides, the activity change, positive = activation in [10] (at 0.349 µM (top of the series)) is -8.03% (inactive). Besides, the activity change, negative = cytotoxic was 11.7% [at 0.29 µM] (inactive) in experiment [12] and 0.881% [at 0.29 µM] (inactive) in experiment [14]. Moreover, the cytotoxicity in [13] is -2.12% [at 0.29 µM] (inactive). For the same compound, the cytotoxicity increase in experiment [15] was -8.99% [at 0.29 µM] (inactive).
Take `OCCOCCN1CCN(C(c2ccccc2)c2ccc(Cl)cc2)CC1` (centres undefined): the Potency entry in experiment [2], in [17], in experiment [6] and in experiment [13] was “inactive” throughout. Also, the Potency in experiment [3] is 47.9 µM (active) and inactive; in [18], 9.64 µM (active); in [11] it was 48.3 µM (active) and inactive; in experiment [12], 6.08 µM (active) and inactive; in [14], 48.3 µM (active) and inactive; in [15], 54.2 µM (active) and inactive. Moreover, in experiment [16], the Potency is 9.64 µM (active) and inactive.
Consider `CCOc1ccccc1C(N)=O`, for which the Potency result in [1], in experiment [2], in experiment [3], in [6], in experiment [18] and in experiment [7] was “inactive” in each case. Moreover, the Potency entry in experiment [19], in experiment [11], in experiment [12], in experiment [13], in experiment [14] and in experiment [15] was “inactive” throughout. In addition, in experiment [16], the Potency result is “inactive”.
Turning to `CC(C(O)c1ccc(O)cc1)N1CCC(Cc2ccccc2)CC1` (centres undefined), the Potency result in experiment [1], in experiment [3], in [4], in [18], in [7] and in experiment [8] was “inactive” each time. For the same compound, the Potency result in experiment [9], in experiment [11], in [12], in experiment [13], in [14] and in experiment [15] was “inactive” in each case. Further, the Potency result in experiment [16] is “inactive”. The activity change, positive = activation in [10] (at 42.5 µM (top of the series)) was -0.85% (inactive).
`NCCO`: the Potency result in experiment [1], in [3], in experiment [6], in experiment [7], in experiment [19] and in experiment [8] was “inactive” in each case. Further, the Potency result in experiment [11], in [13], in experiment [14], in experiment [15] and in [16] was “inactive” throughout.
As for `CCCCCCCCCCCC[N+](C)(C)C`, the Potency result in [2], in experiment [17], in experiment [18], in [7], in experiment [13] and in [16] was “inactive” in each case. For the same compound, the Potency was 6.15 µM (active) and 3.47 µM (active) in [12]; 48.9 µM (active) and 49 µM (active) and 43.6 µM (active) in experiment [14]; 54.8 µM (active) and 17.4 µM (active) and 54.9 µM (active) in experiment [15].

(Values after PubChem BioAssay (Tox21).)
